Bioassay records from PubChem BioAssay.
IMPase cell inh: qHTS Assay for Identifying the Cell-Membrane Permeable IMPase Inhibitors | Inositol monophosphatase 1 (Rattus norvegicus), P97697 | CHO-M1 cells, IP1 accumulation, HTRF TR-FRET ratio | inhibition (IP1 accumulation), % at 46.1 µM | 120,000 tested, under 10 active; active = well fitted curve in the direction sought with a large enough effect in the signal ratio, not every such curve was filed as active; inconclusive = small, poorly fitted or top-dose-only effect, or a change in a side signal; inactive = no such curve, though single readings can be large or run the other way; the % refers to the signal ratio;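 also: cells stimulated with carbachol in lithium chloride buffer; higher means more IMPase inhibition seen as more IP1 and lower FRET ratio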
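Carbachol-driven Gq signalling in CHO-M1 cells (2000/well) generates IP1. Compounds that block IMPase raise IP1 and so reduce the FRET signal from Eu-anti-IP1 and d2-IP1 after a 10 min room-temperature lysis.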
HPGD inh: qHTS Assay for Inhibitors of HPGD (15-Hydroxyprostaglandin Dehydrogenase) | 15-hydroxyprostaglandin dehydrogenase [NAD(+)] (Homo sapiens), P15428 | purified HPGD, NADH fluorescence kinetic, PGE2 substrate | Potency, µM, hits mostly inhibitors | hit rate 4.3% among 150,000 | AID 894, 2007
Target sequence (P15428 whole entry, looked up): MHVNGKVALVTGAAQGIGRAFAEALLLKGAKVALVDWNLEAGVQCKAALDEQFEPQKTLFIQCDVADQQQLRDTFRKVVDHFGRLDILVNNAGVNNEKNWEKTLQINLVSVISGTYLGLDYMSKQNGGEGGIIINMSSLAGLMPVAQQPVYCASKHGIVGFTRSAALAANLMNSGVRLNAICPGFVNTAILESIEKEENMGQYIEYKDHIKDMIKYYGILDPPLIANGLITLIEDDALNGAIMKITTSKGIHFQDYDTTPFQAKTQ
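20 nM HPGD preincubated 15 min at room temperature with compound in 50 mM Tris-HCl pH 8, 0.01% Tween 20. Started with 1 mM NAD+ and 30 uM prostaglandin E2; NADH fluorescence (360/450 nm) read 5 times over 30-s intervals, last minus first.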
ALDH1A1 block: qHTS Assay for Inhibitors of Aldehyde Dehydrogenase 1 (ALDH1A1). Aldehyde dehydrogenase 1A1 (Homo sapiens), P00352. Purified ALDH1A1, NADH fluorescence, propionaldehyde substrate. Potency, µM (titrated, usually from 75.3 µM), usual class: inhibitors. hit rate 7.3% among 220,000
Target sequence (P00352 whole entry, looked up): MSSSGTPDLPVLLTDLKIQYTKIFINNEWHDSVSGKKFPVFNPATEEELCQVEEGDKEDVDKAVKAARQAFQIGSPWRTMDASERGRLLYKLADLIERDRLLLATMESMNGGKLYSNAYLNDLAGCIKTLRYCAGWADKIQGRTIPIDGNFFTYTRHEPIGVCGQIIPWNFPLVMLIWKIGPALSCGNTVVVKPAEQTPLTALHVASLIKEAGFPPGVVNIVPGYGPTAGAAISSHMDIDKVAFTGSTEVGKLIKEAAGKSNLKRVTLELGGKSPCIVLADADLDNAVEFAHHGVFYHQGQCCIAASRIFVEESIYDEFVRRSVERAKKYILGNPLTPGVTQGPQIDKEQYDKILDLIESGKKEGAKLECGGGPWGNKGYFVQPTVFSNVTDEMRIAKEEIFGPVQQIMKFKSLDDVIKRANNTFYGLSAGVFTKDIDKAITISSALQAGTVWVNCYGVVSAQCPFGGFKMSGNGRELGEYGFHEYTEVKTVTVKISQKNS
Of the large screens only hits and unclear results are named; the others gave an inactive call. Shown are actives, neighbours in structure and some others; about 9% of the full set was active somewhere. Unless noted, calls follow the shape of the dose curve; as a rule, active = well fitted inhibition curve with a large enough effect (not every such curve was filed as active); inconclusive = small, poorly fitted or top-dose-only effect, or another doubt; inactive = no such curve, though single readings can be large or run the other way.

COc1ccc(C(C)(C)C)cc1NC(=S)NCCN1CCOCC1	none (no result: HPGD inh)
Cc1ccc(O)c(-c2cc(C(=O)NCc3ccncc3)[nH]n2)c1	HPGD inh 5µM
Cc1ccc(-n2nnnc2SCc2nc3sc(C)c(C)c3c(=O)[nH]2)cc1	none (no result: IMPase cell inh)
CCCCn1c(SCC(=O)c2ccc(OC)cc2OC)nc2cc(S(N)(=O)=O)ccc21	ALDH1A1 block 7.08µM
CCOC(=O)c1cc(S(=O)(=O)N2CCN(C(=O)OCC)CC2)cn1C	none
COC(=O)Nc1ccc(Cc2ccncc2)cc1	none (no result: IMPase cell inh, HPGD inh)
Cc1nn(Cc2cccc(C(=O)N3CCCC(C)C3)c2)c(C)c1[N+](=O)[O-] (stereo unspecified)	HPGD inh 14µM, ALDH1A1 block inconclusive (no result: IMPase cell inh)
CC#CCN1c2ccccc2[C@]23C[C@@H](C(=O)OC)N(C(=O)c4cccs4)C2=NC(C(=O)OC)=C(C(=O)OC)[C@H]13	none (no result: IMPase cell inh)
COc1cccc(N2C(=O)C(c3ccccc3)=C(c3nc4ccccc4s3)C2NC(C)=O)c1 (stereo unspecified)	ALDH1A1 block inconclusive
CN1CCN(C(=O)c2ccc(COc3ccc(C(C)(C)C)cc3)o2)CC1	none
CCOC(Cn1c(SCc2cc(C(C)=O)ccc2OC)nc2ccccc2c1=O)OCC	ALDH1A1 block inconclusive (no result: HPGD inh)
Cc1nc(SCC(=O)N2CCc3ccccc32)n[nH]1	none
CC1CC2C3CCC4=CC(=O)C=C[C@@]4(C)[C@]3(F)C(O)C[C@]2(C)[C@]1(O)C(=O)COP(=O)(O)O (stereo partly specified)	none (no result: IMPase cell inh)
O=C(CC(c1ccccc1)c1ccccc1O)N1CCCC1 (stereo unspecified)	HPGD inh 1.8µM
NC(=O)C1CCN(C2CC(=O)N(c3cccc(F)c3)C2=O)CC1 (stereo unspecified)	ALDH1A1 block 22µM
O=C(NC(=S)N1CCc2ccccc21)c1ccccc1Br	ALDH1A1 block inconclusive (no result: HPGD inh)
O=C(NCC1CCCO1)c1nc2c(nnn2Cc2ccc(F)cc2)c(=O)[nH]1 (stereo unspecified)	HPGD inh 14µM
Cc1c(C(=O)N2CCCC(C)C2)sc2ncnc(N3CCCCC3C)c12 (stereo unspecified)	ALDH1A1 block 13µM (no result: IMPase cell inh, HPGD inh)
C=C(C(=O)c1ccccc1)C(C)CC(=O)c1ccccc1 (stereo unspecified)	HPGD inh 28µM, ALDH1A1 block inconclusive
Cc1ccc(-n2nnnc2SCC(=O)N2CCCCC2)cc1	none
CN1CCN(c2ncc3nc(-c4cn(C)c5ccccc45)c(=O)n(Cc4cccs4)c3n2)CC1	none (no result: IMPase cell inh, HPGD inh)
CC1CCCN(Cc2nc3c(c(=O)n(C)c(=O)n3C)n2CCCc2ccccc2)C1 (stereo unspecified)	ALDH1A1 block inconclusive
CCOC(=O)c1c(NC(=S)Nc2ccc(OCC)cc2)sc2c1CCN(C)C2	ALDH1A1 block 24µM (no result: IMPase cell inh, HPGD inh)
CC(NC(=O)c1cccs1)c1nnc(SCc2ccc(Cl)cc2Cl)n1C (stereo unspecified)	none (no result: IMPase cell inh)
CCCC1=Nc2cc(C(=O)NCc3ccccc3)ccc2Sc2ccccc21	none (no result: HPGD inh, ALDH1A1 block)
CN(C)c1ccc(/C=C/C(O)=C2/C(=O)N(C)C3(C)CC2c2ccccc2O3)cc1 (stereo unspecified)	ALDH1A1 block 20µM
CCOC(=O)C1(CCc2ccccc2)CCN(C(=O)c2cc(C)nc(C)n2)CC1	none (no result: IMPase cell inh, HPGD inh)
Cn1nc(C(=O)OCC(=O)Nc2ccc3ccccc3c2)c2ccccc2c1=O	none (no result: IMPase cell inh, HPGD inh)
COc1ccc(Cc2nnc(NC(=O)c3c(-c4ccccc4)noc3C)s2)cc1	none
CC1(C)Oc2ccc(C(=O)N3CCCC3)cc2N(CC(=O)NCc2ccccc2)C1=O	none
O=C(c1ccccc1)c1ccccc1N/C=C/c1nnnn1-c1ccccc1	ALDH1A1 block inconclusive
Cc1ccc(OC(=O)c2cccc(S(=O)(=O)N3CCCC3)c2)c(-n2nc3ccccc3n2)c1	HPGD inh inconclusive
Nc1nc(NCc2ccco2)nc(N2CCCCC2)c1[N+](=O)[O-]	ALDH1A1 block 3.98µM (no result: IMPase cell inh)
COc1ccccc1/C=C\C(=O)OC[C@@H]1CCCN2CCCC[C@H]12	ALDH1A1 block inconclusive (no result: IMPase cell inh)
CCOC(=O)c1cc(NC(=O)CC(C)(C)CC(=O)O)ccc1N1CCCCC1	none (no result: IMPase cell inh, HPGD inh)
COc1nc(C)nc2c1sc1nc3c(cc12)COC(C)(C)C3	HPGD inh inconclusive, ALDH1A1 block inconclusive
COc1ccc([N+](=O)[O-])cc1NC(=O)c1ccc(-n2nc(C)cc2C)cc1	none (no result: IMPase cell inh, HPGD inh)
COc1ccc(NS(=O)(=O)c2ccc(S(=O)(=O)N3CCCC3)cc2)cc1Cl	ALDH1A1 block 13µM
Cc1nn(-c2ccccc2)c(Cl)c1C(=O)NCCN(C)C	none (no result: IMPase cell inh, HPGD inh)
O=C(CNC(=O)c1ccco1)N/N=C/c1ccc(O)c([N+](=O)[O-])c1	none
CN1C2CCC1/C(=C\c1ccc(F)cc1)C(=O)/C2=C/c1ccc(F)cc1	none
Cc1cc(C)cc(NC(=O)Cn2nnc3ccccc3c2=O)c1	none (no result: IMPase cell inh, HPGD inh)
COc1ccc(C(=O)NC(=S)NNC(=O)CNC(=O)C2CCCCC2)cc1	ALDH1A1 block 22.4µM (no result: IMPase cell inh, HPGD inh)
COc1ccc(S(=O)(=O)N2CCC(C(N)=O)(N3CCCCC3)CC2)cc1	ALDH1A1 block 18µM
Cc1cc(NC(=O)c2cc(-c3ccco3)on2)no1	none
COc1ccccc1C1C2CCCCC2(O)CCN1CC(=O)Nc1ccccc1 (stereo unspecified)	ALDH1A1 block inconclusive
CCOC(=O)c1sc2ncn(C(C)C(=O)OCC)c(=O)c2c1C (stereo unspecified)	none
CC1(OC(=O)C2CCCC2)C(=O)C=C2C=C(c3ccsc3)N(CCCCO)C=C2C1=O (stereo unspecified)	none (no result: IMPase cell inh)
Cc1ccc(-n2[nH]c(C)c(C=Nc3ccc(S(=O)(=O)Nc4nc(C)cc(C)n4)cc3)c2=O)c(C)c1	HPGD inh 22µM
CC(=O)OCOC(=O)CN(CC(=O)OCOC(C)=O)c1ccccc1OCCOc1ccccc1N(CC(=O)OCOC(C)=O)CC(=O)OCOC(C)=O	none (no result: IMPase cell inh, HPGD inh)
C=CCc1cccc2cc(C(=O)N3CCN(C(=O)c4ccco4)CC3)c(=O)oc12	ALDH1A1 block inconclusive
COCCCN1C(=O)/C(=C/c2ccc(CNS(=O)(=O)c3ccccc3)o2)C(C(=O)OC)=C1C	ALDH1A1 block 35µM (no result: IMPase cell inh, HPGD inh)
O=c1[nH]c(/C(Cl)=C/c2cccc(C(F)(F)F)c2)nc2cc(Cl)ccc12	none (no result: IMPase cell inh)
COc1ccc(NC(=O)Nc2ccc(OC)cc2)cc1	none
Cc1ccc(Nc2c([N+](=O)[O-])c(=O)n(C)c3ccccc23)cc1	none (no result: IMPase cell inh, HPGD inh)
c1ccc2c(c1)ncn2Cc1nnc2sc(-c3ccncc3)nn12	HPGD inh 7.94µM, ALDH1A1 block 10µM
COc1ccc(/C=N/n2cnc3c([nH]c4ccccc43)c2=O)cc1COc1ccccn1	none (no result: IMPase cell inh, HPGD inh)
Cc1cc(OC(=O)c2ccc(S(=O)(=O)N3CCOCC3)cc2)c([N+](=O)[O-])c(=O)[nH]1	none (no result: IMPase cell inh, HPGD inh)
Cc1ccc(C(=O)Nc2cc(-c3nc4ncccc4o3)ccc2C)c(C)c1	none (no result: HPGD inh, ALDH1A1 block)
CC(C)c1cc(NC(=O)CCl)on1	ALDH1A1 block 1.58µM (no result: IMPase cell inh, HPGD inh)
CCOc1ccc(NC(=O)CS(=O)CC(=O)NC2CCCc3ccccc32)cc1 (stereo unspecified)	ALDH1A1 block 6.3µM
N#Cc1cn(Cc2cccc(Cl)c2)c2ccccc12	IMPase cell inh inconclusive, ALDH1A1 block inconclusive
Cc1cc(Oc2ccc(=O)[nH]n2)nc(Cl)n1	none (no result: IMPase cell inh, HPGD inh)
Cc1cc(/C=C(\C#N)C(=O)Nc2ccc(F)cc2)c(C)n1-c1ccc(N2CCOCC2)c([N+](=O)[O-])c1	ALDH1A1 block 15.8µM
CCOc1cc(C(C#N)N2CCOCC2)ccc1OC (stereo unspecified)	ALDH1A1 block inconclusive
CCCOc1ccc(C(=O)CCN2CCCCC2)cc1	ALDH1A1 block 0.0562µM
